A3G deaminase – inhibitors of human APOBEC3G DNA deaminase | recombinant A3G, ssDNA deamination FAM/TAMRA fluorescence | inhibition, % at 20 µM | actives 0.28% (n = 330,000) | AID 493012;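 active means inhibition of at least 40% at 20 µM, with no more than 30% in the related APOBEC3A deaminase screen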;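 further: plate controls were DMSO wells with A3G for no effect and wells lacking A3G enzyme for full effect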
Target sequence (Q9HC16 whole entry, looked up): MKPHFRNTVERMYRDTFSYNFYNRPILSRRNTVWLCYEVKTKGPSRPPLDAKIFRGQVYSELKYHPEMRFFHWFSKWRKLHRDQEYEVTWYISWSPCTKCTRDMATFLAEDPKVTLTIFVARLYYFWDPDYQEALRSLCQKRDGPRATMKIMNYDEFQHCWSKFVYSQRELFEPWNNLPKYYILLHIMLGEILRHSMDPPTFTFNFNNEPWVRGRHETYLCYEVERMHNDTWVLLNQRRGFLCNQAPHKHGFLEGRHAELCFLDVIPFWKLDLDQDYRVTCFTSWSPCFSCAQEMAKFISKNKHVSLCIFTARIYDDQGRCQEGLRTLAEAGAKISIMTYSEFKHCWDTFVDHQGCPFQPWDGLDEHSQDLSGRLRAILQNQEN
A1 inh – inhibitors of the anti-apoptotic protein A1, read as caspase activation. MEF A1-2A-BIM cells, Caspase-Glo 3/7 luminescence, 3 h; percent of clofoctol response, vehicle zero. AID 2462. caspase activation, % (test concentration not listed). actives 0.066% (n = 330,000);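 active means over half of replicate activation scores above 10%, or exactly half above 10 with the replicate mean above 10; inconclusive means replicate mean below 10 yet half the replicates above 10; inactive means over half of replicates below 10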
A3A deaminase – inhibitors of human APOBEC3A DNA deaminase; P31941; inhibition, % at 20 µM; recombinant A3A, FAM/TAMRA ssDNA deamination fluorescence; actives 0.41% (n = 330,000);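 active means at least 40% inhibition at 20 µM here, with at most 30% in a related deaminase screen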;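 further: plate controls were A3A with DMSO for no effect and wells lacking A3A enzyme for full effect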
Target sequence (P31941 whole entry, looked up): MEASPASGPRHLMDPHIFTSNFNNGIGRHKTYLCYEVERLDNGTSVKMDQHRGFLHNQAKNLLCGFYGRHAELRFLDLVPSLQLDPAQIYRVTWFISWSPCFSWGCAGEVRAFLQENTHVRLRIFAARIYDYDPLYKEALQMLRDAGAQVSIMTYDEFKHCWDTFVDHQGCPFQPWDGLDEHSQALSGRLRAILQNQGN
MIN6 prolif-1 – induces beta-cell replication in MIN6 cells. actives 0.29% (n = 330,000). MIN6 cells proliferation, ATPlite luminescence, 48 h; cells starved in 0.2% serum; 100% = growth in 10% serum. proliferation, % at 10 µM;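 active means compounds whose signal lies at least 3.5 SD above the mean of all wells on their plate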;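 further: 0% = DMSO-treated cells in low-serum medium and 100% = 10% serum control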
MIN6 prolif-2 – MIN6 beta-cell replication induction, confirmed; shares compounds with MIN6 prolif-1; 920 tested, under 10 active; proliferation increase, % at 50 µM; MIN6 beta-cell proliferation, ATPlite luminescence, 48 h; cells kept in 0.2% serum; scaled between 0.2% and 10% serum;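 active means proliferation increase above 40% at any of the four tested concentrations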
Active calls of the source: *; u = inconclusive; x = not tested or not shown. Compounds with a hit are over-represented: about 1.1% of the library has one in this group of screens.

SMILES | A3G deaminase | A1 inh | A3A deaminase | MIN6 prolif-1 | MIN6 prolif-2
Cc1ccc(S(=O)(=O)N2CCOCC2)cc1NC(=O)CSc1ccc(Cl)cc1 | -8.4 | -1.2 | -2.0 | -2.8 | x
COc1ccccc1N(CC(=O)NC(C)C)S(=O)(=O)c1cccs1 | -2.4 | -0.1 | 0.7 | 8.3* | 1.2
CC(=O)c1ccc(OCC(=O)NC2CCS(=O)(=O)C2)cc1 (stereo not drawn) | -6.2 | 0.0 | 0.0 | 5.0* | 0.2
CN1CCN(c2nc(C#N)cc(-c3ccccc3)n2)CC1 | -8.4 | -0.4 | -3.6 | 9.8* | -4.8
O=C1OC(Nc2ccc3c(c2)OCO3)c2ccccc21 (stereo not drawn) | 32.0 | 0.8 | 2.3 | 5.0* | -6.0
O=C(Nc1cccc(C(=O)N2CCCc3ccccc32)c1)c1ccccc1 | -1.3 | -0.7 | -7.0 | -5.1 | x
Cc1ccc(NC(=S)N2CCSC2c2cccs2)cc1 (stereo not drawn) | -3.5 | 0.6 | -3.5 | 2.1 | x
O=C(N/N=C/c1cc2c(cc1Cl)OCO2)c1cccc(Br)c1 | -2.9 | 0.0 | 7.2 | 11.3* | -1.7
CC(=O)c1ccc(N(CC(=O)NC2CCCCC2)C(=O)c2csnn2)cc1 | -3.0 | -0.5 | -1.8 | 6.6* | -0.3
CCOC(=O)c1cc[nH]c1CC(=O)NC | -6.6 | 0.7 | -0.8 | 8.5* | -1.9
Cc1ccc(SCCC(=O)N2CCOCC2)cc1 | -8.2 | 1.1 | -1.0 | 5.1* | 1.6
CCOC(=O)N1CCN(C(=O)N2CCOCC2)CC1 | -5.0 | 1.2 | -3.9 | 1.4 | x
COc1ccc(-n2c(=O)c(CCC(=O)NCCc3ccccc3F)nc3ccccc32)cc1 | -8.6 | -0.4 | -3.0 | -2.3 | x
COc1cccc(/C=C/c2[nH]c(=O)[nH]c(=O)c2[N+](=O)[O-])c1O | -5.6 | 0.3 | 1.0 | -3.4 | x
NS(=O)(=O)c1ccc(CCNC(=O)c2cccc(S(=O)(=O)N3CCCC3)c2)cc1 | -1.7 | -0.6 | 0.4 | 4.3 | x
COc1ccccc1/C=C/C=N/n1c(-c2n[nH]c3c2CCC3)n[nH]c1=S | 21.6 | -0.2 | -8.3 | -1.2 | x
CCc1nnc(SCC(=O)NC2CC2)n1CC | -4.9 | 1.2 | -4.4 | -2.8 | x
CCCCCOC(=O)Cn1c(N2CCCCCC2)nc2c1c(=O)[nH]c(=O)n2C | -6.4 | 0.3 | -3.1 | 9.2* | -5.0
CC(C)CCNC(=O)CN1N=C(c2ccc(Cl)cc2)CCC1=O | -4.5 | -0.1 | 1.8 | 7.3* | -2.0
CCOc1ccc(N2CC(C(=O)Nc3cccc(S(=O)(=O)N4CCCCC4)c3)CC2=O)cc1 (stereo not drawn) | -3.8 | -1.0 | -2.5 | 1.1 | x
O=C(c1ccc(N2CCOCC2)c([N+](=O)[O-])c1)N1CCN(Cc2ccccc2)CC1 | -4.3 | 0.9 | -1.7 | 5.8* | -1.6
COc1cc(C(=O)N/C(=C\c2cn(S(=O)(=O)N(C)C)c3ccccc23)C(=O)NCCCO)cc(OC)c1OC | -19.3 | -0.1 | -6.7 | 8.6* | -2.6
CC(C)[C@H](NC(=O)c1nn(Cc2ccccc2)c(=O)c2ccccc12)C(=O)O | -11.5 | 0.0 | 1.0 | 0.6 | x
CCOc1ccccc1NC(=O)N1CCC(NC(=O)c2ccccc2C)CC1 | -1.9 | -0.7 | 0.6 | 7.8* | 2.4
Cn1c(=O)[nH]c(=O)c2c1nc1n2CCCN1CCc1ccccc1 | -5.3 | 0.6 | -3.2 | 7.2* | 2.7
SMILES | A3G deaminase | A1 inh | A3A deaminase | MIN6 prolif-1 | MIN6 prolif-2
CCCN(CC(=O)Nc1cc(Cl)ccc1Cl)C(=O)/C=C/c1cc(OC)ccc1OC | -1.2 | -0.4 | -0.7 | -5.1 | x
CC(=O)N1c2ccc(S(=O)(=O)N3CCCCC3)cc2CC1C(=O)NCc1ccc(N(C)C)cc1 (stereo not drawn) | 1.6 | 0.1 | -1.3 | -2.1 | x
Cc1cc(NC(=O)c2cnn3c(C(F)F)cc(C4CC4)nc23)no1 | -6.7 | 0.3 | -1.7 | 5.5* | 5.4
c1ccc2oc(-c3ccc(Nc4nc(N5CCCC5)nc(N5CCOCC5)n4)cc3)nc2c1 | 3.5 | -0.9 | 0.6 | -3.7 | x
C[C@@H](O)C1NC(=O)[C@H](CCCCN)NC(=O)c2cc([N+](=O)[O-])cc(F)c2NCCCC[C@@H](C(N)=O)NC1=O (stereo partly drawn) | -3.4 | 1.0 | 0.3 | 9.7* | -2.9
COc1cc(/C=C/c2[nH]c(=O)[nH]c(=O)c2[N+](=O)[O-])cc(OC)c1O | -2.4 | -0.2 | -4.7 | 5.7* | -4.0
CN(C)C(=O)CCc1ccc2c3c([nH]c2c1)[C@]1(CCC2CCCC2)[C@@H](C(=O)N2CCOCC2)C[C@H](CC(=O)NCCC2=CCCCC2)C(=O)N1CC3 | 1.6 | x | -1.8 | x | x
CN(C)S(=O)(=O)c1cc([N+](=O)[O-])ccc1N1CCCCCC1 | 1.5 | 0.3 | 1.4 | 12.1* | -4.4
OCCC1CN(Cc2ccc(Oc3ncccn3)cc2)CCN1Cc1ccc(F)c(F)c1 (stereo not drawn) | -9.8 | -0.3 | -11.8 | -3.0 | x
CN(C)Cc1c(C(=O)N/N=C/C=C/c2ccccc2)nnn1-c1nonc1N | -2.6 | -0.1 | 3.5 | 1.1 | x
O=C(CN(c1ccccc1)S(=O)(=O)c1ccc(Cl)cc1)Nc1cccnc1 | -8.6 | -0.8 | -2.0 | -3.6 | x
COc1ccc(N(CC(=O)N2CCCCCC2)S(C)(=O)=O)cc1Cl | -3.5 | u | -2.4 | -1.1 | x
O=C(CN(C(=O)c1csnn1)c1ccc(Br)cc1)NC1CCCCC1 | -10.1 | -0.2 | -3.9 | 1.0 | x
COc1cc(OC)cc(-c2nc(-c3cccs3)no2)c1 | -2.6 | -2.8 | 3.1 | 7.7* | 0.7
COc1ccc(NC(=O)CN(C)C(=O)c2ccc(NS(=O)(=O)c3ccc(F)cc3)cc2)cc1 | -4.5 | 0.1 | -2.2 | -0.9 | x
CC(C)c1c(C(=O)N/N=C/C=C/c2ccccc2)nnn1-c1nonc1N | -4.8 | 0.7 | -3.5 | 11.7* | -5.9
CCCCN(C(=O)c1ccc(-c2ccc([N+](=O)[O-])cc2)o1)c1c(N)n(CC(C)C)c(=O)[nH]c1=O | -3.5 | -0.5 | 1.3 | 1.0 | x
CCOC(=O)c1cnc2ccc(C(=O)OC)cc2c1NCCc1ccc(OC)c(OC)c1 | 2.5 | -0.2 | 0.8 | 0.0* | 2.8
CC(=O)N[C@@H](C)c1nc2ccccc2n1CCCN1CCN(c2nc(-c3ccc(C)cc3)cs2)CC1 | 4.6 | 0.6 | 1.5 | -7.7 | x
CCOC(=O)C1CCCN(C(=O)CCc2nnc(-c3ccc(C(C)=O)s3)o2)C1 (stereo not drawn) | -1.6 | -3.3 | -0.3 | -0.4 | x
O=C(NCC(=O)N1CCCC(C(F)(F)F)C1)c1ccco1 (stereo not drawn) | -9.3 | -0.9 | -4.4 | 12.0* | 0.8
COc1cccc(C2NC(=O)NC(C)=C2C(=O)Nc2ccc(C)cc2)c1OC (stereo not drawn) | 0.9 | 0.0 | 8.2 | 5.4* | 1.2
N/N=C/C(=N\Nc1ccc(Cl)cc1)C(=O)c1ccncc1 | -4.3 | 1.3 | -2.0 | 9.8* | 0.5
O=C(Nc1ccccc1F)NC1CCCc2ccccc21 (stereo not drawn) | -2.5 | -1.1 | 2.5 | 7.2* | -5.3
O=C1CCCN1c1ccc(N2CCCC2=O)cc1 | -6.0 | -0.4 | -3.6 | -1.1 | x
Oc1ccc(Nc2nc(-c3ccccc3)nc3ccccc23)cc1 | -6.9 | -0.9 | -3.9 | -3.4 | x
C/C(=N\Nc1cccc(Cl)c1)c1ccc(-n2ccnc2)cc1 | x | 0.1 | x | x | x
CC(C)n1cc(CN2CCC(n3nccc3NC(=O)CCCc3ccccc3)CC2)cn1 | -2.0 | 0.0 | 1.5 | 2.9 | x
Cc1ccc(N2CC(C(=O)NCCS(=O)(=O)N3CCN(c4ccccc4)CC3)CC2=O)cc1C (stereo not drawn) | -6.0 | -0.5 | -3.5 | 3.6 | x

Screens from PubChem.
